Inconclusive results are not listed. Activity calls are given as the source filed them. Calls follow the shape of the full dose curve. Positions of bridges follow the written chain, without caps; N, C: chain ends. Non-standard residues stand in square brackets, D forms with d. Residues, ends and D or L forms follow the SMILES beside them. hArg = N=C(N)NCCCC[C@H](N)C(=O)O; Mpa = O=C(O)CCS
What follows are molecules tested against Acetylcholinesterase (Homo sapiens) (UniProt P22303) (assay: Acetylcholinesterase (AChE) small molecule antagonists: fluorescence cell-based qHTS assay (AID 1347398; also: nearly all actives have a fitted effect of over 50% in size)). Conditions: SH-SY5Y cells; Potency: AChE activity; outcome: AChE activity; series mostly up to 115 µM; activity change, negative = inhibition: at the top concentration.
Acetylcholinesterase (Homo sapiens), sequence (P22303 whole entry, looked up): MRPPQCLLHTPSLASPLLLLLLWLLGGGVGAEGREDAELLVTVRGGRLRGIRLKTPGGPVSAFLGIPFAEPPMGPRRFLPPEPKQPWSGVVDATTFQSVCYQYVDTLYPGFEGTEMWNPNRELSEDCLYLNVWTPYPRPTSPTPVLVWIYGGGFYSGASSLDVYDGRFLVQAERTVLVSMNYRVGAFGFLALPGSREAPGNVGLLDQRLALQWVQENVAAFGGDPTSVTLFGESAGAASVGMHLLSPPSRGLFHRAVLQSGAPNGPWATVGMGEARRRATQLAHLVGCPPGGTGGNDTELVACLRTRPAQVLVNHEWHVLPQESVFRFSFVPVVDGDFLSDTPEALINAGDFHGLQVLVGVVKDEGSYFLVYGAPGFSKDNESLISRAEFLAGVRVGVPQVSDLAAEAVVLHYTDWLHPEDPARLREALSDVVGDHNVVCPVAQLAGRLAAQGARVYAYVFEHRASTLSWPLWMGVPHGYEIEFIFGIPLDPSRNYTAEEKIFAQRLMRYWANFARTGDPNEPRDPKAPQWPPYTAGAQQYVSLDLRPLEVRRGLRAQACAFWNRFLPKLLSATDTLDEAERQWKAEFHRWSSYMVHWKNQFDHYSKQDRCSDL
Summary of the method: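 Endogenous acetylcholinesterase of SH-SY5Y neuroblastoma cells is measured in situ. After overnight attachment and 30 min compound exposure, cells receive acetylthiocholine and Thiolite Green; fluorescence is read after 40 min at room temperature.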
% is scaled to controls: 0 for no effect and ±100 for the full control effect.

| SMILES | Potency | activity change, negative = inhibition | outcome |
| --- | --- | --- | --- |
| CC(=O)OC1CC(C)OC(C)O1 (stereo not given) | inactive | – | – |
| Cc1noc(NS(=O)(=O)c2ccc(N)cc2)c1C | inactive | – | – |
| CN(C)Cc1ccccc1O | – | 0.192% (inactive) | – |
| CCOC(=O)Cc1cccc2ccccc12 | – | -5.61% (inactive) | – |
| CC(=O)/C(C)=C/C1C(C)=CCCC1(C)C (stereo not given) | – | -6.52% (inactive) | – |
| CCc1cccc(O)c1 | inactive | – | – |
| COc1ccc(-n2nc(CCC(=O)N(C)O)cc2-c2ccc(Cl)cc2)cc1 | – | -0.274% [at 53.7 µM] (inactive) | – |
| CCCCOC(O)CC (stereo not given) | – | 5% (inactive) | – |
| CCOC(=O)c1ccccc1C | – | 2.96% (inactive) | – |
| CN1Cc2c(N)cccc2C(c2ccccc2)C1 (stereo not given) | inactive | – | – |
| CCCCCCCCCCCCCO | inactive | – | – |
| Fc1ccc(C(c2ccc(F)cc2)N2CCNCC2)cc1 | – | 3.1% [at 53.7 µM] (inactive) | – |
| CC(C)(C)OC=O | – | 4.87% (inactive) | – |
| CC(=O)OCC(=O)[C@@]1(O)CCC2C3CCC4=CC(=O)CC[C@]4(C)C3[C@@H](O)C[C@@]21C (stereo not given in full) | – | 1.99% [at 53.7 µM] (inactive) | – |
| CC(C)Cc1ccc(C(C)C(=O)O)cc1 (stereo not given) | inactive | – | – |
| CN(Cc1cnc2nc(N)nc(N)c2n1)c1ccc(C(=O)N[C@@H](CCC(=O)O)C(=O)O)cc1 | inactive | – | – |
| CCCCCCCCCC(=O)O | inactive | – | – |
| C[N+](C)(C)CCO | – | – | inactive |
| C1CCN(CN2CCCCC2)CC1 | – | 3.57% (inactive) | – |
| CCOC(=O)C1OC1c1ccccc1 (stereo not given) | inactive | – | – |

| SMILES | Potency | activity change, negative = inhibition | outcome |
| --- | --- | --- | --- |
| NC(=O)[C@@H]1CSSCCC(=O)N[C@@H](CCCCN=C(N)N)C(=O)NCC(=O)N[C@@H](CC(=O)O)C(=O)N[C@@H](Cc2c[nH]c3ccccc23)C(=O)N2CCC[C@H]2C(=O)N1 ([Mpa][hArg]GDWPC-NH2; disulfide 1-7) | – | 4.52% [at 53.7 µM] (inactive) | – |
| Clc1ccc2c(c1)Nc1ccccc1S2 | – | -6.56% [at 53.7 µM] (inactive) | – |
| CCCCC1(COC(=O)CCC(=O)O)C(=O)N(c2ccccc2)N(c2ccccc2)C1=O | inactive | – | – |
| ON=C1CCCCC1 | inactive | – | – |
| CCCCCCCC/C=C\CCCCCCCC(=O)OC(CO)CO | – | -17.7% (inactive) | – |
| COC(=O)C(C)O (stereo not given) | – | 5.7% (inactive) | – |
| Cc1ccc(C(C)(C)C)c(O)c1 | inactive | – | – |
| CC(=O)OCCCc1ccccc1 | – | -0.355% (inactive) | – |
| O=C(O)c1cc(O)c(O)c(O)c1 | – | -9.55% [at 53.7 µM] (inactive) | – |
| Nc1ccc2c(c1)C(=O)c1ccccc1C2=O | inactive | – | – |
| CC1CCC(C(C)CS)CC1S (stereo not given) | – | -6.9% (inactive) | – |
| CCN(CC)C(=O)c1ccc(O)c(OC)c1 | – | 7.34% [at 53.7 µM] (inactive) | – |
| c1ccc2c(c1)-c1ccc3ccc4cccc5cc-2c1c3c45 | – | 3.91% [at 53.7 µM] (inactive) | – |
| CO[C@@]1(NC(=O)CSCC#N)C(=O)N2C(C(=O)O)=C(CSc3nnnn3C)CS[C@@H]21 | – | 12% [at 53.7 µM] (inactive) | – |
| O=C(CC(C(=O)OC1CCCCC1)S(=O)(=O)O)OC1CCCCC1 (stereo not given) | inactive | – | – |
| CC/C=C\CCCCCO | – | 0.0917% (inactive) | – |
| O=C1OCCN1/N=C/c1ccc([N+](=O)[O-])o1 | – | -11.8% [at 53.7 µM] (inactive) | – |
| C=CCNC(N)=S | inactive | – | – |
| Cc1nnc(NS(=O)(=O)c2ccc(N)cc2)s1 | inactive | – | – |
| C[C@]12CC[C@H]3[C@@H](CCC4=CC(=O)CC[C@@]43C)[C@@H]1CC[C@@H]2C(=O)CO | inactive | – | – |

What follows are molecules tested against Acetylcholinesterase (Homo sapiens) (UniProt P22303) (assay: Acetylcholinesterase (AChE) small molecule antagonists: enzyme-based qHTS assay with human liver microsomes (AID 1347399; also: nearly all actives have a fitted effect of over 60% in size)). Conditions: Potency: qHTS inhibition; outcome: qHTS inhibition; series mostly up to 115 µM; activity change, negative = inhibition: at the top concentration.
Summary of the method: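 Recombinant human AChE (50 mU/mL in the enzyme mix) and human liver microsomes (0.25 mg/mL final) were preincubated with compound and NADPH (0.25 mg/mL final) for 30 min at 37 C. Acetylthiocholine/DTNB was then added; thiocholine was read colorimetrically after 10 min at room temperature.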

| SMILES | Potency | activity change, negative = inhibition | outcome |
| --- | --- | --- | --- |
| CC(=O)OC1CC(C)OC(C)O1 (stereo not given) | inactive | – | – |
| Cc1noc(NS(=O)(=O)c2ccc(N)cc2)c1C | inactive | – | – |
| CN(C)Cc1ccccc1O | – | 0.611% (inactive) | – |
| CCOC(=O)Cc1cccc2ccccc12 | – | -0.764% (inactive) | – |
| CC(=O)/C(C)=C/C1C(C)=CCCC1(C)C (stereo not given) | – | -0.207% (inactive) | – |
| CCc1cccc(O)c1 | inactive | – | – |
| COc1ccc(-n2nc(CCC(=O)N(C)O)cc2-c2ccc(Cl)cc2)cc1 | – | -1.17% [at 53 µM] (inactive) | – |
| CCCCOC(O)CC (stereo not given) | – | -0.458% (inactive) | – |
| CCOC(=O)c1ccccc1C | – | 0% (inactive) | – |
| CN1Cc2c(N)cccc2C(c2ccccc2)C1 (stereo not given) | inactive | – | – |
| CCCCCCCCCCCCCO | inactive | – | – |
| Fc1ccc(C(c2ccc(F)cc2)N2CCNCC2)cc1 | – | -1.47% [at 53 µM] (inactive) | – |
| CC(C)(C)OC=O | – | -2.85% (inactive) | – |
| CC(=O)OCC(=O)[C@@]1(O)CCC2C3CCC4=CC(=O)CC[C@]4(C)C3[C@@H](O)C[C@@]21C (stereo not given in full) | – | 10.8% [at 53 µM] (inactive) | – |
| CC(C)Cc1ccc(C(C)C(=O)O)cc1 (stereo not given) | inactive | – | – |
| CN(Cc1cnc2nc(N)nc(N)c2n1)c1ccc(C(=O)N[C@@H](CCC(=O)O)C(=O)O)cc1 | inactive | – | – |
| CCCCCCCCCC(=O)O | inactive | – | – |
| C[N+](C)(C)CCO | – | – | inactive |
| C1CCN(CN2CCCCC2)CC1 | – | -0.83% (inactive) | – |
| CCOC(=O)C1OC1c1ccccc1 (stereo not given) | inactive | – | – |

| SMILES | Potency | activity change, negative = inhibition | outcome |
| --- | --- | --- | --- |
| NC(=O)[C@@H]1CSSCCC(=O)N[C@@H](CCCCN=C(N)N)C(=O)NCC(=O)N[C@@H](CC(=O)O)C(=O)N[C@@H](Cc2c[nH]c3ccccc23)C(=O)N2CCC[C@H]2C(=O)N1 ([Mpa][hArg]GDWPC-NH2; disulfide 1-7) | – | 0.812% [at 53 µM] (inactive) | – |
| Clc1ccc2c(c1)Nc1ccccc1S2 | – | 0.666% [at 53 µM] (inactive) | – |
| CCCCC1(COC(=O)CCC(=O)O)C(=O)N(c2ccccc2)N(c2ccccc2)C1=O | inactive | – | – |
| ON=C1CCCCC1 | inactive | – | – |
| CCCCCCCC/C=C\CCCCCCCC(=O)OC(CO)CO | – | -1.01% (inactive) | – |
| COC(=O)C(C)O (stereo not given) | – | -1.97% (inactive) | – |
| Cc1ccc(C(C)(C)C)c(O)c1 | inactive | – | – |
| CC(=O)OCCCc1ccccc1 | – | 0.373% (inactive) | – |
| O=C(O)c1cc(O)c(O)c(O)c1 | inactive | – | – |
| Nc1ccc2c(c1)C(=O)c1ccccc1C2=O | inactive | – | – |
| CC1CCC(C(C)CS)CC1S (stereo not given) | – | -0.153% (inactive) | – |
| CCN(CC)C(=O)c1ccc(O)c(OC)c1 | – | 0.179% [at 53 µM] (inactive) | – |
| c1ccc2c(c1)-c1ccc3ccc4cccc5cc-2c1c3c45 | – | 1.7% [at 53 µM] (inactive) | – |
| CO[C@@]1(NC(=O)CSCC#N)C(=O)N2C(C(=O)O)=C(CSc3nnnn3C)CS[C@@H]21 | – | 0.27% [at 53 µM] (inactive) | – |
| O=C(CC(C(=O)OC1CCCCC1)S(=O)(=O)O)OC1CCCCC1 (stereo not given) | inactive | – | – |
| CC/C=C\CCCCCO | – | -2.07% (inactive) | – |
| O=C1OCCN1/N=C/c1ccc([N+](=O)[O-])o1 | – | 1.18% [at 53 µM] (inactive) | – |
| C=CCNC(N)=S | inactive | – | – |
| Cc1nnc(NS(=O)(=O)c2ccc(N)cc2)s1 | inactive | – | – |
| C[C@]12CC[C@H]3[C@@H](CCC4=CC(=O)CC[C@@]43C)[C@@H]1CC[C@@H]2C(=O)CO | inactive | – | – |
